Data published in PubChem BioAssay (NCI).
This is part of a sample that, as a whole, favours compounds with a hit. Of some 83,000 tested, about 20% had one in any assay.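 Activity criterion: percent growth below 10, measured after cells in 96-well plates were exposed to a single compound concentration for 48 hours.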 Active and inactive are the calls of the source.

How the values were obtained:
Assay in all cases: NCI-60 one-dose screen, 48 h (100 = growth as untreated, 0 = no growth, -100 = all killed)
Settings in all cases: 10 µM unless noted
SR leukemia = system: SR leukemia
RPMI-8226 leukemia = system: RPMI-8226 leukemia
OVCAR-8 ovarian = system: OVCAR-8 ovarian
OVCAR-5 ovarian = system: OVCAR-5 ovarian
OVCAR-4 ovarian = system: OVCAR-4 ovarian
SK-OV-3 ovarian = system: SK-OV-3 ovarian
IGROV1 ovarian = system: IGROV1 ovarian
OVCAR-3 ovarian = system: OVCAR-3 ovarian
HS 578T breast = system: HS 578T breast
NCI/ADR-RES ovarian = system: NCI/ADR-RES ovarian

Measured: growth

O=C(COc1ccc(NC(=O)Nc2ccc(Cl)cc2)cc1)N/N=C/c1ccccc1
active: SR leukemia 6.18% | RPMI-8226 leukemia -23.5% | OVCAR-8 ovarian -49% | OVCAR-5 ovarian -9.58% | OVCAR-4 ovarian -51.9% | SK-OV-3 ovarian -60.2% | IGROV1 ovarian -57.3% | OVCAR-3 ovarian -76.9% | HS 578T breast -36.9% | NCI/ADR-RES ovarian -10.9%

C=C1CCC2C3(C)COC(c4ccccc4)OC3CCC2(C)C1CC(Sc1ccccc1)C1=CCOC1=O (stereo not given)
active: SR leukemia 8.04% | RPMI-8226 leukemia 3.18% | NCI/ADR-RES ovarian -22.7%
inactive: OVCAR-8 ovarian 12.9% | OVCAR-5 ovarian 58.5% | OVCAR-4 ovarian 50.4% | SK-OV-3 ovarian 120% | IGROV1 ovarian 58% | OVCAR-3 ovarian 44% | HS 578T breast 94.1%

COc1ccc(-c2ccnc(SCc3cc4cc(OC)ccc4[nH]c3=O)n2)cc1
active: SR leukemia 4.47% | RPMI-8226 leukemia 9.3% | NCI/ADR-RES ovarian -11.4%
inactive: OVCAR-8 ovarian 33.3% | OVCAR-5 ovarian 46.8% | OVCAR-4 ovarian 43.3% | SK-OV-3 ovarian 45.2% | IGROV1 ovarian 33.3% | OVCAR-3 ovarian 18.3% | HS 578T breast 28.2%

CC1[C@H]2[C@H](C[C@H]3[C@@H]4CC=C5c6sc(Nc7ccccc7F)nc6CC[C@]5(C)[C@H]4CC[C@@]32C)O[C@]12CC[C@@H](C)CO2 (stereo not given in full)
active: SR leukemia 4.49% | RPMI-8226 leukemia -16.2% | OVCAR-8 ovarian -83.4% | OVCAR-5 ovarian -67.1% | OVCAR-4 ovarian -42.9% | SK-OV-3 ovarian -19.5% | IGROV1 ovarian -37.6% | OVCAR-3 ovarian -74.3% | HS 578T breast -16.1% | NCI/ADR-RES ovarian -33.9%

C=C1CCC2C3(C)COC(c4ccc(F)cc4)OC3CCC2(C)C1CC(O)C1=CCOC1=O (stereo not given)
active: OVCAR-8 ovarian -2.76% | NCI/ADR-RES ovarian 0.657%
inactive: SR leukemia 21.6% | RPMI-8226 leukemia 21.9% | OVCAR-5 ovarian 51% | OVCAR-4 ovarian 53.8% | SK-OV-3 ovarian 98% | IGROV1 ovarian 36.5% | OVCAR-3 ovarian 63.4% | HS 578T breast 71%

Cc1cc2c(cc1Cl)C(=O)/C(=C/c1ccc(F)cc1)O2
inactive: SR leukemia 89.1% | RPMI-8226 leukemia 97.2% | OVCAR-8 ovarian 97.5% | OVCAR-5 ovarian 106% | OVCAR-4 ovarian 90.9% | SK-OV-3 ovarian 100% | IGROV1 ovarian 20.9% | OVCAR-3 ovarian 124% | HS 578T breast 97.1% | NCI/ADR-RES ovarian 93.3%

Cn1cc(-c2cc(N)n3nc(-c4cn(C)c5ncccc45)cc3n2)c2cccnc21
inactive: SR leukemia 51.1% | RPMI-8226 leukemia 54.3% | OVCAR-8 ovarian 61.3% | OVCAR-5 ovarian 92.8% | OVCAR-4 ovarian 71.4% | SK-OV-3 ovarian 99.8% | IGROV1 ovarian 98% | OVCAR-3 ovarian 96.7% | HS 578T breast 89.2% | NCI/ADR-RES ovarian 68.6%

COc1ccc2[nH]cc(-c3nc(N)nnc3-c3cn(C)c4ncccc34)c2c1
inactive: SR leukemia 33.5% | RPMI-8226 leukemia 58.2% | OVCAR-8 ovarian 64.4% | OVCAR-5 ovarian 77.9% | OVCAR-4 ovarian 78% | SK-OV-3 ovarian 86.3% | IGROV1 ovarian 32.9% | OVCAR-3 ovarian 16.2% | HS 578T breast 37.2% | NCI/ADR-RES ovarian 99%

COc1ccc(/C=C2\C(=N)N=C(SCc3nc4ccccc4[nH]3)NC2=O)cc1
inactive: SR leukemia 103% | RPMI-8226 leukemia 95.8% | OVCAR-8 ovarian 107% | OVCAR-5 ovarian 119% | OVCAR-4 ovarian 102% | SK-OV-3 ovarian 116% | IGROV1 ovarian 114% | OVCAR-3 ovarian 110% | HS 578T breast 99.5% | NCI/ADR-RES ovarian 104%

CCOP(=O)(OCCCl)c1nc(-c2ccc(C)cc2)oc1NCc1ccccc1 (stereo not given)
inactive: SR leukemia 66.8% | RPMI-8226 leukemia 43.2% | OVCAR-8 ovarian 78.7% | OVCAR-5 ovarian 98.4% | OVCAR-4 ovarian 68.3% | SK-OV-3 ovarian 91% | IGROV1 ovarian 62.4% | OVCAR-3 ovarian 75% | HS 578T breast 74.6% | NCI/ADR-RES ovarian 63.8%

CCC(C)(C)c1ccc(OCCCCCCN2CCN(c3ccncc3)CC2)cc1
active: SR leukemia -27.5% | RPMI-8226 leukemia -44.5% | HS 578T breast -7.9%
inactive: OVCAR-8 ovarian 54% | OVCAR-5 ovarian 65.7% | OVCAR-4 ovarian 47.7% | SK-OV-3 ovarian 38.5% | IGROV1 ovarian 49.8% | OVCAR-3 ovarian 38% | NCI/ADR-RES ovarian 19%

CC(C)(C)OC(=O)/C=C/c1cccc2c1C(=O)NC(C)(c1cc3cc(Cl)ccc3oc1=O)N2 (stereo not given)
inactive: OVCAR-8 ovarian 39.1% | OVCAR-5 ovarian 67.1% | OVCAR-4 ovarian 43.9% | SK-OV-3 ovarian 47.6% | IGROV1 ovarian 44.7% | OVCAR-3 ovarian 43.8% | HS 578T breast 65.1% | NCI/ADR-RES ovarian 25.4%
active: SR leukemia 8.86% | RPMI-8226 leukemia 1.99%

COc1ccc2[nH]cc(-c3cc(N)n4nc(-c5cn(C)c6ccccc56)cc4n3)c2c1
active: SR leukemia 9.5% | RPMI-8226 leukemia -18% | OVCAR-8 ovarian -95.6% | OVCAR-5 ovarian -85.9% | OVCAR-4 ovarian -58.3% | SK-OV-3 ovarian -84% | IGROV1 ovarian -64.2% | OVCAR-3 ovarian -43% | HS 578T breast -7.76% | NCI/ADR-RES ovarian -45.3%

C/C(=N\N=C1/C(=O)Nc2ccc(Cl)cc21)c1ccc2c(c1)Nc1ccccc1S2
inactive: SR leukemia 11.4% | RPMI-8226 leukemia 10.8% | OVCAR-5 ovarian 15.8% | OVCAR-4 ovarian 15.7% | SK-OV-3 ovarian 50.4%
active: OVCAR-8 ovarian -15.6% | IGROV1 ovarian -8.9% | OVCAR-3 ovarian -66.9% | HS 578T breast 9.82% | NCI/ADR-RES ovarian -28.3%

Cc1ccc(C(=O)CSc2nc3ccc(F)cc3c(=O)n2-c2ccc(Cl)cc2)cc1
inactive: SR leukemia 93.9% | RPMI-8226 leukemia 93.9% | OVCAR-8 ovarian 37.8% | OVCAR-5 ovarian 76.2% | OVCAR-4 ovarian 31% | SK-OV-3 ovarian 46% | IGROV1 ovarian 82.7% | OVCAR-3 ovarian 82.4% | NCI/ADR-RES ovarian 28.3%
active: HS 578T breast -18.9%

Cc1ccc2c(c1)nc(-c1ccccc1)n2CC(=O)N=Nc1c(O)[nH]c2ccc(Br)cc12
active: SR leukemia 0.421% | RPMI-8226 leukemia -1.7% | OVCAR-8 ovarian -67.2% | OVCAR-5 ovarian -20.2% | OVCAR-4 ovarian -49.3% | SK-OV-3 ovarian -32% | IGROV1 ovarian -78% | OVCAR-3 ovarian -75.2% | HS 578T breast -5.01% | NCI/ADR-RES ovarian -69.6%

Clc1cccc(-c2ccc(OCCCN3CCN(c4ccncc4)CC3)cc2)c1
active: SR leukemia -38.5% | RPMI-8226 leukemia -39.1% | OVCAR-3 ovarian 0.45% | HS 578T breast -2.27% | NCI/ADR-RES ovarian 5.66%
inactive: OVCAR-8 ovarian 37.9% | OVCAR-5 ovarian 69.7% | OVCAR-4 ovarian 38.2% | SK-OV-3 ovarian 30.1% | IGROV1 ovarian 49.6%
